In PubChem BioAssay (EPA / NIEHS) one finds outcome and AC50 data, which are given here for 36 compounds.

Values joined by “and” are separate entries in the source; they are usually repeats but may differ in a detail not shown here. Identical values can stand only once. Active and inactive are the calls of the source. How the source made its calls: active means hit-call score of the fitted dose curve at least 0.9, where 1 is the maximum; inactive means score below 0.9.

Read-out in the assay: Interleukin-1 alpha (IL1a), IL1A (gene 3552)
As to the kind of experiment: BSK_KF3CT_IL1a: BioMAP Diversity Plus: KF3CT Assay for Interleukin-1 alpha (IL1a) Biomarker Activity (AID 2283070). Particulars: primary human keratinocytes with fibroblasts; actives raise or lower the signal. A digest of the protocol:
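Readout is IL-1a level by ELISA, compared bidirectionally with DMSO as baseline. Cells: human keratinocytes co-cultured with foreskin fibroblasts, harvested 24 h post-dose.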
In the case of `O=c1c2ccccc2oc2ccccc12`, the outcome was inactive.

With `COCc1c(C(C)C)nc(C(C)C)c(/C=C/[C@@H](O)C[C@@H](O)CC(=O)O)c1-c1ccc(F)cc1`, the outcome was inactive. Same read-out and setting: the same measure for `O=Nc1ccc(O)cc1`: “inactive”; for `N#[N+]c1ccc2c(S(=O)(=O)[O-])cccc2c1O`: “inactive”. With `C#CC1(O)CC[C@H]2[C@@H]3CCC4=CCCC[C@@H]4[C@H]3CC[C@@]21C` (stereo partly specified), the AC50 was 31.7 µM (active).

Take `O=C(Cl)c1cc(C(=O)Cl)cc(C(=O)Cl)c1`: the AC50 is 33.8 µM (active). For the compound `CC(C)C(=O)C(C)C`, the outcome was inactive.

As to `C=CC(=O)OCC(Br)CBr` (stereo unspecified), the AC50 was 32.2 µM (active).

For `CCOC(=O)c1ccccc1C(=C1C=C(Br)C(=O)C(Br)=C1)c1cc(Br)c(O)c(Br)c1`, the AC50 was 3.49 µM (active) and 3.47 µM (active).

For the compound `c1ccc2c(c1)ccc1ncccc12`, the AC50 was 8.26 µM (active). As to `CCCCC(CC)COC(=O)c1ccccc1O` (stereo unspecified), the result was inactive. On to `CCCCCCCCCCCCCCCC[N+](C)(C)CC`, for which the AC50 is 3.23 µM (active).

Take `COc1ccc2nc(N)sc2c1`: the result was inactive. For the compound `CC(C)(c1cc(Br)c(OCCO)c(Br)c1)c1cc(Br)c(OCCO)c(Br)c1`, the AC50 is 12.1 µM (active). Take `CCCCC/C=C\C/C=C\CCCCCCCC(=O)OC`: the AC50 is 26.9 µM (active). For `Nc1ccc(N)c(Cl)c1`, the AC50 is 8.84 µM (active) and 11.4 µM (active). In the case of `CC1OC1C1CCC2(C)OC2C1` (stereo unspecified), the outcome was inactive. On to `C=C[Si](OC(C)=O)(OC(C)=O)OC(C)=O`, for which the outcome was inactive.

For the compound `S=C(NC1CCCCC1)NC1CCCCC1`, the outcome was inactive. With `C/C=C\C/C=C/CCCCCCCCOC(C)=O`, the AC50 is 26.3 µM (active). For the compound `CCCCC(CC)COCC1CO1` (stereo unspecified), the outcome was inactive. For the compound `CCO[Si](CCCN=C=O)(OCC)OCC`, the outcome was inactive.

Regarding `CO[Si](OC)(OC)c1ccccc1`, the result was inactive. With `CCCCNc1ccc(NCCCC)c2c1C(=O)c1ccccc1C2=O`, the outcome was inactive. Turning to `CCO[Si](C)(OCC)OCC`, the outcome was inactive. `O=C1CCCN1CCO`: the outcome was inactive. Regarding `CN1C(=O)N(C)C(O)C1O` (stereo unspecified), the outcome was inactive. `C=CCOc1c(Br)cc(Br)cc1Br`: the AC50 was 20 µM (active). Turning to `CCCCCCCCc1ccc(Nc2ccc(CCCCCCCC)cc2)cc1`, the result was inactive. Consider `O=C(c1ccc(O)cc1)c1ccc(O)cc1O`, for which the result was inactive. Take `CCOc1nc(F)cc2nc(S(=O)(=O)Nc3c(Cl)cccc3C(=O)OC)nn12`: the result was inactive. Turning to `C=CC=CC=CCCCCC`, the result was inactive. Turning to `c1ccc(-c2ccccn2)nc1`, the outcome was inactive. With `C=CCOCC(O)CCl` (stereo unspecified), the outcome was inactive. Same read-out and setting: in the case of `c1ccc2c(c1)ccc1cc3c(ccc4ccccc43)cc12` it was “inactive”. Same read-out and setting: in the case of `O=C(Nc1ccccc1SSc1ccccc1NC(=O)c1ccccc1)c1ccccc1` it was “inactive”.
